Shown are actives, neighbours in structure and some others; about 4.2% of the full set was active somewhere.
S1P4 antagonist = blocks the human S1P4 receptor; O95977; inhibition, % at 4.98 µM; S1P4-expressing cells, antagonist mode, reporter read-out; AID 1510; 220,000 tested, 0.26% active; in the data active = inhibition above about 29%;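 also: 0% = wells stimulated with agonist and 100% = vehicle wells without agonist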
Target sequence (O95977 whole entry, looked up): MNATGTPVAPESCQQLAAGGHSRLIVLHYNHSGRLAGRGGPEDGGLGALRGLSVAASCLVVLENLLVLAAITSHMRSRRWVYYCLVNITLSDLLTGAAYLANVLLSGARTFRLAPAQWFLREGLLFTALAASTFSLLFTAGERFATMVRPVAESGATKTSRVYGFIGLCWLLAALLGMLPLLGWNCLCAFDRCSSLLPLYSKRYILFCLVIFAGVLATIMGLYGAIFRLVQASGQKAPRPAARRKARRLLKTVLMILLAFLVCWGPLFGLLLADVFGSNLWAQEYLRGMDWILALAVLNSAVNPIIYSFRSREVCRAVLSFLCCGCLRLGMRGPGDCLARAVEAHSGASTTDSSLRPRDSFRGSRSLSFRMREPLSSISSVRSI
CHOP inh = inhibitors of CHOP induction in ER stress response; CHO-K1 CHOP-promoter luciferase, tunicamycin-induced, 15-18 h; inhibition, % at 10 µM; 220,000 tested, 3.8% active;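 active = compounds that reduced the stress-induced luciferase reporter signal by more than about 70% of percent inhibition, limit read from the data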;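 also: 0% = tunicamycin plus vehicle and 100% = wells without tunicamycin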
Hsp70 act = transcriptional activators of Hsp70 | 200,000 tested, 0.04% active | HeLa Hsp70 promoter luciferase reporter, luminescence; scaled: vehicle 0, proteasome-inhibitor control 100% | activation, % at 10 µM;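 active = activation above the mean across all tested compounds plus 3 SD, cutoff set per campaign, cut at about 5.5% in these data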;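 also: 100% = MG132 at 30 µM as the positive control and 0% = DMSO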
S1P4 agonist = human S1P4 receptor agonism. S1P4-expressing cell line, agonist reporter assay. activation, % at 4.98 µM. 220,000 tested, 0.35% active. AID 1509; in the data active = activation above about 11%;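 also: 0% = DMSO vehicle and 100% = reference agonist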
* hit, by the source's call.

How did NC(=O)CC(NC(=O)Cc1cccc2ccccc12)c1ccc(NC2CCCCCC2)c([N+](=O)[O-])c1 (stereo unspecified) do in these assays?
CHOP inh: 95.5*

Results for CC(C)Cn1c(SC(C)C(=O)Nc2ccc3c(c2)OCCO3)nc2ccccc2c1=O (stereo unspecified) ?
S1P4 antagonist: -23.8; CHOP inh: 76.3*; Hsp70 act: 0.0; S1P4 agonist: 1.4

Results for Cc1ccc(NC(=O)CSc2nnnn2-c2ccc3c(c2)OCO3)cc1C ?
S1P4 antagonist: -8.1; CHOP inh: 92.4*; Hsp70 act: -0.4; S1P4 agonist: -0.4

How did Cc1ccc[n+](-c2nc([O-])sc2/C=N/Nc2ccc([N+](=O)[O-])cc2)c1 do in these assays?
S1P4 antagonist: -0.7; CHOP inh: -2.8; S1P4 agonist: 2.5

How did Cc1cc2c(cc1C)[n+](C)cn2CC(O)COCc1ccccc1 (stereo unspecified) do in these assays?
S1P4 antagonist: 7.6; CHOP inh: 7.5; Hsp70 act: 0.1; S1P4 agonist: 0.0

What do the screens show for `O=C(CSc1nc2ccccc2o1)Nc1nc2ccc(Br)cc2s1`?
S1P4 antagonist: -10.3; CHOP inh: 92.9*; Hsp70 act: -0.1; S1P4 agonist: -0.2

What do the screens show for `CCOc1ccc(CCN2C(=O)C(=O)N([C@H](CCCN(C)Cc3ccccc3)CNCc3ccccc3)C[C@@H]2C(C)C)cc1`?
CHOP inh: 2.7

Results for O=C(c1cccs1)N1CCN(Cc2ccccc2)CC1 ?
S1P4 antagonist: -12.9; CHOP inh: 10.7; Hsp70 act: 0.0; S1P4 agonist: 0.8

Results for NC(=O)CC(NC(=O)Cc1cccc2ccccc12)c1ccc(NCCc2ccccc2F)c([N+](=O)[O-])c1 (stereo unspecified) ?
CHOP inh: 91.0*

What do the screens show for `C=C(C)c1cccc(C(C)(C)NC(=O)Nc2cc(C)ccn2)c1`?
S1P4 antagonist: -4.3; CHOP inh: 91.6*; Hsp70 act: -0.4; S1P4 agonist: -0.5

How did CCOc1ccc(/C=C2/C(=N)N3OC(C)=CC3=NC2=O)cc1OC do in these assays?
S1P4 antagonist: -18.7; CHOP inh: 1.9; Hsp70 act: -0.3; S1P4 agonist: 0.5

Results for COc1ccc(N(C(=O)c2cccc([N+](=O)[O-])c2)S(=O)(=O)c2cccs2)cc1 ?
S1P4 antagonist: -4.0; CHOP inh: 27.0; Hsp70 act: -0.2; S1P4 agonist: 4.6

Results for CCOC(=O)N1CCC(Nc2nc3ccccc3n3cnnc23)CC1 ?
S1P4 antagonist: -8.2; Hsp70 act: 0.1; S1P4 agonist: 3.5

What do the screens show for `Cc1cc(NC(=O)c2cc(-c3ccccc3)on2)n(-c2ccccc2)n1`?
S1P4 antagonist: -10.2; CHOP inh: 76.1*; Hsp70 act: -0.2; S1P4 agonist: -0.3

What do the screens show for `Cc1nc(NC(=O)c2cc3c(s2)CCCCC3)sc1C(=O)N(C)C`?
S1P4 antagonist: -57.5; CHOP inh: 9.7; Hsp70 act: -0.3; S1P4 agonist: -0.1

What do the screens show for `Cc1cc(NC(=O)CC2CCCC2)n(-c2nc3ccccc3[nH]2)n1`?
S1P4 antagonist: -15.5; CHOP inh: 85.0*; Hsp70 act: -0.4; S1P4 agonist: -1.4

How did CC(=O)c1c(O)c(C)c(-c2ccccc2)n(-c2ccccc2)c1=O do in these assays?
S1P4 antagonist: -4.4; CHOP inh: 33.4; Hsp70 act: 0.0; S1P4 agonist: 1.8

What do the screens show for `O=C(N/N=C/c1ccco1)C1CC1c1ccccc1` (stereo unspecified)?
S1P4 antagonist: -18.6; CHOP inh: 7.6; Hsp70 act: -0.6; S1P4 agonist: -0.1

How did Cc1ccc(C(=O)CSc2nnc(CNc3ccc(C)cc3C)o2)cc1 do in these assays?
S1P4 antagonist: -14.4; CHOP inh: 71.5*; Hsp70 act: -0.1; S1P4 agonist: 2.1

Results for Cc1cccc(C)c1OC(=O)CSc1nnc(-c2ccccc2O)o1 ?
S1P4 antagonist: -4.4; CHOP inh: 91.6*; Hsp70 act: 0.0; S1P4 agonist: 1.2

Results for O=C(NCc1ccco1)c1ccc(Cl)c(S(=O)(=O)N2CCOCC2)c1 ?
S1P4 antagonist: 3.7; CHOP inh: 15.3; Hsp70 act: -0.1; S1P4 agonist: -0.7

How did Fc1nc(F)c(F)c(NCCCNc2c(F)c(F)nc(F)c2F)c1F do in these assays?
S1P4 antagonist: 10.4; CHOP inh: 87.6*; Hsp70 act: -0.3; S1P4 agonist: 0.2

What do the screens show for `CC(C)Cn1c(O)c(/C=C2\C=NN=C2c2ccccc2)sc1=S`?
S1P4 antagonist: -8.5; CHOP inh: 71.0*; Hsp70 act: -0.2; S1P4 agonist: -0.2

Results for O=C(Nc1ccc(N2CCOCC2)c(Cl)c1)c1ccc([N+](=O)[O-])o1 ?
S1P4 antagonist: 17.0; CHOP inh: -50.5; Hsp70 act: 0.5; S1P4 agonist: -1.3
